Laboratory results from the supplement of paper PMC9399229.
“And” between values parts separate entries of the source, which are not always exact repeats. Identical values can stand only once. Counter-ions that a name gives are not always drawn. Whole data set: some 1,900 compounds, median “relative cell viability (CellTiter-Glo), compound plus cabozantinib, relative to the cabozantinib arm (arm median 1.05; reference not stated)” near 1.1, cut for the lowest 2% near 0.15. This is one part of a sample in which the lowest values are shown more often than they occur.

test system: Hep3B; assay: relative cell viability (CellTiter-Glo), compound plus cabozantinib, relative to the cabozantinib arm (arm median 1.05; reference not stated) (fraction); higher = more viable cells (less growth inhibition); conditions: cabozantinib 2 µM; 4 days

Structure (SMILES)	relative cell viability
CN(NC(=O)CC(=O)NN(C)C(=S)c1ccccc1)C(=S)c1ccccc1 [Elesclomol (STA-4783)]	0.00669
O=C(O)CCNC(=O)c1ccccc1 [Betamipron]	0.99
O=C(O)c1ccccc1 [Benzoic Acid]	1.12
O=C(NC[C@H](O)CN1CCc2ccccc2C1)c1cc(NC2COC2)ncn1	1.13
OC[C@H]1OC(O)[C@H](O)[C@@H](O)[C@@H]1O (stereo not given in full) [Dextrose]	1.01
CC(C)CC(=O)Nc1n[nH]c2c1CN(C(=O)C1CCN(C)CC1)C2(C)C	0.431
Cc1nc(Nc2n[nH]c3c2CN(C(=O)N[C@H](CN(C)C)c2ccccc2)C3(C)C)c2sccc2n1	0.149
CC1CC(OC(=O)C(O)c2ccccc2)CC(C)(C)C1 (stereo not given) [Cyclandelate]	1.07
O=C(NC1CCOCC1)c1ccc(-c2cc(-c3c[nH]nc3-c3ccccn3)ccn2)cc1	1.12
NC(=O)Nc1cc(-c2cccc(F)c2)sc1C(=O)N[C@H]1CCCNC1	0.162
O=C(NC1CCNCC1)c1n[nH]cc1NC(=O)c1c(Cl)cccc1Cl	0.158 and 0.144
C#C[C@]1(OC(C)=O)CC[C@H]2[C@@H]3CCC4=C[C@@H](OC(C)=O)CC[C@@H]4[C@H]3CC[C@@]21C [Ethynodiol diacetate]	1.12
N#Cc1c(Oc2ccc(F)c(NC(=O)Cc3cccc(C(F)(F)F)c3)c2)ccc2nc(NC(=O)C3CC3)sc12	0.227
CCNC(=O)c1noc(-c2cc(Cl)c(O)cc2O)c1-c1ccc(OC)cc1	0.183
CCCCc1nc2cc(/C=C/C(=O)NO)ccc2n1CCN(CC)CC [Pracinostat (SB939)]	0.147
CN(C)Cc1ccc(S(=O)(=O)n2ccc(/C=C/C(=O)NO)c2)cc1 [Resminostat]	0.59
COc1ccc(C(=O)CC(=O)c2ccc(C(C)(C)C)cc2)cc1 [Avobenzone]	1.1
Cc1cc(C(=O)NOCCO)c(Nc2ccc(I)cc2F)n(C)c1=O	0.141
O=C(NOC[C@H](O)CO)c1ccc(F)c(F)c1Nc1ccc(I)cc1F	0.183
O=C(NOCCO)c1ccc2cncn2c1Nc1ccc(I)cc1F	0.133
O=C(NC[C@H](O)CO)c1ccncc1Nc1ccc(I)cc1F	0.201
O=C(NOCC(O)CO)c1cc(Br)c(F)c(F)c1Nc1ccc(I)cc1F (stereo not given)	0.87
Cn1cnc2c(F)c(Nc3ccc(Br)cc3F)c(C(=O)NOCCO)cc21	0.634
Cc1nc2c([nH]1)-c1ccccc1N(C(=O)c1ccc(NC(=O)c3ccccc3-c3ccccc3)cc1)CC2 [Conivaptan HCl]	0.972
CNC(=O)c1ccccc1Sc1ccc2c(/C=C/c3ccccn3)n[nH]c2c1 [Axitinib]	0.715
